From PubChem
Cruzain inh noDet = qHTS Assay for Promiscuous and Specific Inhibitors of Cruzain (without detergent) | Cruzipain (Trypanosoma cruzi), P25779 | AID 1476, 2009 | 200,000 compounds, 2.3% hits | Potency, µM, without a hit: max response, negative = inhibition, usual class: inhibitors | purified cruzain, Z-FR-AMC fluorescence, no detergent;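 further: plate controls were enzyme without inhibitor for no effect and buffer without enzyme for full effect; nearly all actives have a fitted effect of over 40% in size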
Target sequence (P25779 123-467 limits assumed): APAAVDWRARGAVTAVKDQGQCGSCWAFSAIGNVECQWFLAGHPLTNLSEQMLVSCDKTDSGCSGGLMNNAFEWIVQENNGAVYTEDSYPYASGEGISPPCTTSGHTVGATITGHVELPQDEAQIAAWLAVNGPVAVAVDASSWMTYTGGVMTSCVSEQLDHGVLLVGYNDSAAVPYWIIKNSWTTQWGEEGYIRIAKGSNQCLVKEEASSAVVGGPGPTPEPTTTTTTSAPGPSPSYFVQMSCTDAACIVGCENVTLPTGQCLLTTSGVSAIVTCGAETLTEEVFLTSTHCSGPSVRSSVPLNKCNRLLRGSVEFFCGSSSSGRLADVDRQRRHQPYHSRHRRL
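Purified cruzain at 1.5 nM, pre-incubated 15 min with compound at room temperature in 100 mM sodium acetate pH 5.5, 5 mM DTT, 0.00005% Triton X-100. Reaction started with 2 uM Z-FR-AMC; AMC fluorescence increase over 60 s gives rate.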
Cruzain inh Det = qHTS Assay for Promiscuous and Specific Inhibitors of Cruzain (with detergent); Cruzipain (Trypanosoma cruzi), P25779; purified cruzain, Z-FR-AMC fluorescence, 0.01% Triton; Potency, µM, for the others: max response, negative = inhibition, hits mostly inhibitors; 200,000 compounds, 0.43% hits; AID 1478, 2009;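 further: plate controls were neutral wells for no effect and buffer without enzyme for full effect; nearly all actives have a fitted effect of over 40% in size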
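Enzyme 1.5 nM, Z-FR-AMC 2 uM, NaOAc 100 mM pH 5.5, DTT 5 mM, Triton X-100 0.01%; 15 min RT compound preincubation; kinetic ex360/em450, 60 s delta.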
* = called active by the depositor; ? = inconclusive; ! = a repeat was not active. A selection: hits, their analogues and other compounds. The true share with any hit is near 2.4%. The call rests on the fitted dose curve; in most records, active means well fitted curve in the direction sought with a large enough effect; inconclusive means small, poorly fitted or top-dose-only effect, or another doubt; inactive means no such curve, though single readings can be large; an effect the other way counts as inactive or inconclusive. Potency means the concentration at half of the fitted maximal effect.

SMILES	Cruzain inh noDet	Cruzain inh Det
O=c1c(-c2ccc(F)cc2)nc2cnc(Nc3ccccc3)nc2n1Cc1cccs1	0%	0%
ClC1=C(Cl)C2(Cl)C3C4C=CC(C4)C3C1(Cl)C2(Cl)Cl (stereo not drawn)	8%	7%
COc1ccc(Oc2ncc3nc(-c4ccc(F)cc4)c(=O)n(CCC#N)c3n2)cc1	2%	-4%
Cc1ccc(C)c(NC(=O)/C(C#N)=C/c2cn(CC(=O)NCc3ccco3)c3ccccc23)c1	7.9µM*	11%
Cc1sc2ncnc(SCC(=O)NCC(C)C)c2c1C	-5%	-11%
O=C(Nc1ccc(Cl)cc1)C1CCC(CNS(=O)(=O)c2ccc(Br)s2)CC1 (stereo not drawn)	25µM*	-2%
COC(=O)c1c(C)oc2ccc(N(C(=O)c3ccncc3)S(=O)(=O)c3ccc(OC)cc3)cc12	-10%	-4%
CC1(C)C2CCC1(C)C(OCC[N+](C)(C)CC(=O)OC1CCCCC1)C2 (stereo not drawn)	8%	-3%
Nc1nc(N2CCCCC2)nc(N(c2ccccc2)c2ccccc2)n1	6%	-5%
COc1ccccc1NC(=O)c1ccc(CN(c2cc(Cl)ccc2C)S(=O)(=O)c2ccccc2)cc1	13µM*	0%
Cc1nc(NC(=O)CC(C)C)sc1-c1csc(Nc2ccc(Cl)cc2)n1	13µM*	2%
CCCC1=C(C(=O)OCC)C(c2c(C)nn(-c3ccccc3)c2Cl)C(C#N)=C(N)O1 (stereo not drawn)	6%	-7%
N#C/C(=C\c1ccc(-c2ccc(F)cc2F)o1)c1nc2ccccc2[nH]1	13µM*	-5%
O=[N+]([O-])c1ccc(/C=C/c2ccc3cccc([N+](=O)[O-])c3n2)cc1	13µM*	-6%
CCOC(=O)c1c(C)[nH]c(C(=O)COC(=O)CCS(=O)(=O)c2ccc(C)cc2)c1C	1%	?
O=C1NC(=O)/C(=C/c2ccccc2Oc2ccc(Cl)cc2)S1	20µM*	2%
CC(C)c1ccc(NC(=O)COc2nnc(-c3cccs3)c(-c3cccs3)n2)cc1	5%	-7%
CCc1ccc(C(=O)COC(=O)c2cccc(N3C(=O)c4c(C)nc5ccccc5c4C3=O)c2)cc1	6.3µM*	4%
CN(C)c1ccc(Sc2nnc(NC(=O)Nc3ccc(Cl)cc3Cl)s2)cc1	10µM*	-4%
COc1cc2c(cc1NC(=O)COc1ccc(Br)cc1)oc1ccccc12	8%	-2%
CN1C[C@@H](CO)C=C2c3cccc4[nH]cc(c34)CC21 (stereo partly drawn)	40µM*	8%
COc1ccc2nc(SCC(=O)NC3CCCc4ccccc43)[nH]c2c1 (stereo not drawn)	-27%	14µM*
CCc1ccc(Sc2cc(C(=O)NCc3ccccc3OC)c3ccccc3n2)cc1	-16%	1%
COC(=O)[C@@H]1C[C@@]2(O)[C@@H](O)[C@@H](O)[C@@H](O)C[C@H]2N1CC1CC1	-3%	-2%
Cc1ccc(O)c(C=Nc2ccc3[nH]ncc3c2)c1	7%	?
SMILES	Cruzain inh noDet	Cruzain inh Det
COC(=O)c1cc2oc3ccccc3c2n1CC(=O)Nc1ccc(C)cc1Cl	2%	1%
CCOC(=O)C1=C(CSc2nc3ccccc3s2)NC(=O)NC1c1cc(C)ccc1C (stereo not drawn)	32µM*	2%
Cc1cccc(C)c1NC(=S)NC(C)CCc1ccccc1 (stereo not drawn)	3%	-5%
O=C(Cn1ncn2c(cc3ccccc32)c1=O)NCc1ccco1	3%	-5%
CCn1c(CCCc2nc3c([nH]2)c(=O)n(C)c(=O)n3C)nc2c1c(=O)n(C)c(=O)n2C	-3%	-7%
C[C@H]1CS(=O)(=O)CCN1/N=C\c1ccc([N+](=O)[O-])o1	-16%	-4%
CC(C)Nc1ccc(Nc2ccccc2)cc1	32µM*	-3%
COC(=O)c1ccc(C(NC(=O)OCc2ccccc2)/C(=C/[C@@H](C)C(=O)NCc2cc(C)n(C)n2)c2cccnc2)cc1 (stereo partly drawn)	-9%	-6%
COc1cccc(OC)c1C(=O)NC(=S)Nc1ccc2c(c1)Cc1ccccc1-2	16µM*	-24%
Cc1oc2ncn(CC(C)C)c(=O)c2c1C(=O)N1CCN(c2cccc(C(F)(F)F)c2)CC1	27%	-6%
CCN(CC)c1nc(SCC(=O)O)nc(N(CC)CC)n1	-2%	3%
Cc1ccc2nc(SC(C)C(=O)NC3CCCc4ccccc43)[nH]c2c1 (stereo not drawn)	-9%	10µM*
c1ccc(-c2ccc(N3CCCC4(CCNCC4)C3)cc2)cc1	32µM*	-3%
COc1ccc([N+](=O)[O-])cc1COc1cc(C)cc2oc(=O)cc(-c3ccccc3)c12	32µM*	0%
COC(=O)N1CCC2(CCN(Cc3cc(C(F)(F)F)cc(C(F)(F)F)c3)CC2)CC1	16%	5%
CCC1(C)Cc2ccccc2-c2c1c(=O)n(Cc1ccccc1)c1nnnn21 (stereo not drawn)	?	5%
COc1ccccc1NC(=S)NCc1ccc2c(c1)OCO2	1%	-5%
COc1ccc(OC)c(NC(=S)N(CCc2c(C)[nH]c3ccc(C)cc23)Cc2cccs2)c1	25µM*	-2%
CC(C)CN(CC(C)C)c1nnc(NC(=O)Nc2cccc(C(F)(F)F)c2)s1	?	-8%
COCCCNC(=O)CCC(=O)N1Cc2ccccc2Oc2ncccc21	-5%	0%
Cn1c2c(c(=O)n(C)c1=O)C(c1cccc(O)c1)CC(=O)N2 (stereo not drawn)	-4%	0%
CCOc1ccc(CN2CCc3nc(Nc4ccc5c(c4)OCCO5)ncc3C2)cc1	-9%	-10%
CCOC(=O)c1csc(NC(=O)c2ccc(S(=O)(=O)N(C)C)cc2)n1	4%	4%
CCCOc1ccc(-c2nnn(CC(=O)c3c[nH]c4ccccc34)n2)cc1	7.9µM*	2%
CCOC(=O)c1sc(NC(=O)CSc2nc3ccccc3s2)c(C(=O)OCC)c1C	20µM*	-5%
SMILES	Cruzain inh noDet	Cruzain inh Det
CC(C)CCNC(=O)CSCc1cnn(-c2ccccc2)c1-n1cccc1	-1%	-1%
COCCn1c(=N)c(C(=O)NCCc2ccc(OC)cc2)cc2c(=O)n3cccc(C)c3nc21	-3%	-4%
CSc1ccc(CCNC(=O)c2csc3c2CCCCC3)cc1	?	-3%
COc1ccc2c(c1)O[C@@H](c1cccc(C(F)(F)F)c1)[C@H](OC(=O)NS(=O)(=O)c1ccc(F)cc1)C2=O	-3%	3%
CCn1ncc(CNC(=O)C2(C)CC2(Cl)Cl)c1C (stereo not drawn)	0%	3%
Cn1c(=O)c(-c2cccc(C#N)c2)nc2cnc(Oc3ccccc3)nc21	-9%	-1%
O=c1c2c(-c3ccccc3)csc2ncn1/N=C/c1c2ccccc2cc2ccccc12	10µM*	-5%
CN(c1ncnc2onc(-c3cccc(Cl)c3)c12)C1CCCCC1	-2%	-5%
Cc1cc(-c2ccc(N=Nc3cc(S(=O)(=O)O)c4ccccc4c3N)c(C)c2)ccc1N=Nc1cc(S(=O)(=O)O)c2ccccc2c1N	?	7.9µM*
COc1cc(/C=C/C(=O)c2ccc(NS(=O)(=O)c3ccc(C)cc3)cc2)ccc1OC(F)F	10µM*	-2%
CCN(c1ccccc1)S(=O)(=O)c1ccc(Cl)c(NC(=O)COC(=O)c2ccc(Cl)c(N)c2)c1	25µM*	-4%
